Reference: PubChem BioAssay AID652104 (National Center for Advancing Translational Sciences (NCATS), 2013)
About 7,200 (1.8%) of roughly 410,000 compounds were called active. Inconclusive results (about 7%) are left out. Calls follow the shape of the dose curve; as a rule, active = well fitted activation curve with a large enough effect; inconclusive = small, poorly fitted or top-dose-only effect, or another doubt; inactive = no such curve, though single readings can be large or run the other way. The entries come from a sample that favours actives as a whole.

test: qHTS of TDP-43 Inhibitors; settings: TDP-43 expressing yeast growth rescue, BacTiter-Glo, 24 h; series mostly up to 46.1 µM; growth rescue (activation): at the top concentration; also: nearly all actives have a fitted effect of over 50% in size; as to growth rescue (activation): % of control where 0% means no effect
Method in brief: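 Cell-based yeast growth screen: TDP-43 expression induced in galactose, inoculum OD600=0.02 after raffinose pregrowth to mid-log. Read-out BacTiter-Glo luminescence at 24 hr, 30 deg C; inhibition of toxicity seen as signal increase.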
Potency is read from the fitted curve at half-maximal effect.

| SMILES | growth rescue (activation) | Potency |
| --- | --- | --- |
| O=C1CN(C(=O)Nc2ccccc2C(F)(F)F)C(c2ccccc2)c2c(sc3c2CCCC3)N1 (stereo not drawn) | 24.1% (inactive) |  |
| O=C(CSc1nn(-c2ccc(F)cc2)c(=S)s1)NC1CCS(=O)(=O)C1 (stereo not drawn) | -20% (inactive) |  |
| Nc1ncc(S(=O)(=O)Nc2ccc(OC(F)(F)F)cc2)cn1 | 20.6% (inactive) |  |
| CCOC(=O)c1cccc(NS(=O)(=O)c2cc(-c3cnc(C)o3)ccc2OC)c1 | 22.8% (inactive) |  |
| CC(C)c1ccc(NC(=O)c2ccc3c(O)c(S(=O)(=O)c4ccccc4)c(=O)[nH]c3c2)cc1 | 19.2% (inactive) |  |
| COc1ccccc1-n1c(-c2ccc(C)cc2)cn2c3c(=O)n(C)c(=O)n(C)c3nc12 | 15.8% (inactive) |  |
| CCc1ccc(C(=O)NNC(=O)C2CCN(c3ncnc4sc(C)c(C)c34)CC2)cc1 | -1.89% (inactive) |  |
| COc1ccccc1NC(=O)c1sc2nc(C)c(C(=O)Nc3ccc(Cl)cc3)c(-c3ccc(Br)cc3)c2c1N | 3.6% (inactive) |  |
| COc1ccccc1CCNC(=O)c1cccn1-c1nnc(N2CCCCC2)s1 | -17.6% (inactive) |  |
| CCOc1ccc(C(=O)NCC(=O)N2CCN(c3ccc(C(F)(F)F)cn3)CC2)cc1 | 15.3% (inactive) |  |
| CCC(=O)N1CCc2cc(S(=O)(=O)NC(Cc3ccccc3)C(=O)NCc3ccc(C)cc3)ccc21 (stereo not drawn) | 6.31% (inactive) |  |
| CCOc1ccc(NC(=O)CSc2nncn2C)cc1 | -8.46% (inactive) |  |
| COc1ccc(-c2csc(-c3c(N)c(C(=O)c4ccc(OC)c(OC)c4)n4ccccc34)n2)cc1 | 9.93% (inactive) |  |
| O=C(NCCCN1CCN(c2cccc(Cl)c2)CC1)c1nnc(Cc2ccc(F)cc2Cl)o1 | 14.6% (inactive) |  |
| COc1ccc(-c2cc(C(=O)N(C)Cc3ccccc3)c3ccccc3n2)cc1 |  | 14.1 µM (active) |
| Cc1nc2cc(C(F)(F)F)ccc2n1CCNc1nc(-c2cc(Cl)c(N)c(Cl)c2)cs1 |  | 22.4 µM (active) |
| O=C(c1ccco1)n1nc(-c2ccc(Cl)cc2)nc1NCc1ccccc1 | 5% (inactive) |  |
| Cc1ccccc1-n1c(SCC(=O)Nc2cccc3ccccc23)nc(O)cc1=O | 1.32% (inactive) |  |
| COc1cccc(C(=O)Nc2c3c(nn2-c2cccc(C)c2C)CS(=O)(=O)C3)c1OC | -20.6% (inactive) |  |
| CCCC(=O)Nc1ccc(NC(=O)c2sc3ccccc3c2Cl)cc1 | 12.3% (inactive) |  |
| COc1cc(OC)c(OC)cc1/C=C/c1nc2cc3ccccc3cc2c(=O)n1-c1ccc(F)c(Cl)c1 | 21.1% (inactive) |  |
| Cc1ccc(-c2nnc(SCC(=O)N/N=C/c3cccs3)n2-c2ccc(C)cc2)cc1 |  | 22.4 µM (active) |
| COC(=O)c1scc(-c2ccccc2)c1S(=O)(=O)Nc1ccccc1 |  | 12.6 µM (active) |
| Cc1ccc(OCC(=O)Nc2ccc(OCc3cc(=O)n4c(C)csc4n3)cc2)cc1C | 7.26% (inactive) |  |
| COc1ccc(-c2nc3ccc(Br)cn3c2Cc2ccc(C)cc2)cc1OC |  | 15.8 µM (active) |

| SMILES | growth rescue (activation) | Potency |
| --- | --- | --- |
| CCOc1ccc(C(=O)c2cn(Cc3ccccc3OC)c3ccc(F)cc3c2=O)cc1 | 17.6% (inactive) |  |
| O=C(NCc1ccc2c(c1)CCN2C(=O)c1ccccc1)c1ccccc1 | 24.4% (inactive) |  |
| COc1ccc(SCc2cc(=O)c3ccc(C)c(C)c3[nH]2)cc1 | 16% (inactive) |  |
| CCOc1cc(/C=C2\SC(N3CCCC(C)C3)=NC2=O)ccc1O (stereo not drawn) | -3.68% (inactive) |  |
| Cc1oc2ccc(O)c(CN3CCC(C)CC3)c2c1C(=O)Nc1ccccc1 | 18.6% (inactive) |  |
| COc1cccc(CNC(=O)Cn2ncn3c(cc4ccccc43)c2=O)c1 | 8.84% (inactive) |  |
| N/C(=N\OC(=O)N1c2ccccc2Sc2ccccc21)c1ccc(Br)cc1 | 8.92% (inactive) |  |
| Cc1ccccc1NC(=O)CSC(=O)c1ccccc1 |  | 14.1 µM (active) |
| Cc1nn(-c2ccccc2)c(Cl)c1C(=O)Nc1ccccc1 |  | 11.2 µM (active) |
| O=C(COc1ccc(Cl)cc1)N(Cc1ccco1)Cc1ccco1 | 14.7% (inactive) |  |
| Nc1nc(NCC2CCCO2)nc(Nc2ccccc2F)c1[N+](=O)[O-] (stereo not drawn) | -0.227% (inactive) |  |
| Cc1c(CNC(C)c2ccccc2)c(C(=O)O)c(C)n1Cc1c(F)cccc1Cl (stereo not drawn) | -5.06% (inactive) |  |
| CCOC(=O)c1c(NC(=O)c2cc(CC)on2)sc(C(C)=O)c1C | 18.1% (inactive) |  |
| O=[N+]([O-])c1cc(-c2nc(-c3ccccc3)no2)ccc1NCc1ccco1 | 6.16% (inactive) |  |
| COc1ccc([C@H]2CC(=O)C=C(c3ccc(OC(F)(F)F)cc3)C2)cc1OC |  | 14.1 µM (active) |
| COc1cc(NC(=O)c2nn(-c3ccc(C)cc3)c(=O)c3c2c2ccccc2n3C)cc(OC)c1OC | 20.5% (inactive) |  |
| CC(C)OP(=O)(OC(C)C)C(Nc1ccccc1)c1cccc([N+](=O)[O-])c1 (stereo not drawn) | -9.78% (inactive) |  |
| CN=C(c1ccccc1)c1c(C)cccc1C | 18% (inactive) |  |
| O=C(O)/C=C/c1ccc2c(c1)OCCO2 |  | 15.8 µM (active) |
| N/C(Cc1ccc([N+](=O)[O-])cc1)=N\OC(=O)C1CCCCC1 |  | 20 µM (active) |
| O=C(NC1CC(=O)N(c2ccc(F)cc2)C1)c1cccs1 (stereo not drawn) | 10.2% (inactive) |  |
| CC(C)C12CN3CC(C(C)C)(CN(C1)C3c1ccc(OCc3ccccc3)cc1)C2=O (stereo not drawn) | 15.9% (inactive) |  |
| Cc1ccc(-c2nc(COC(=O)c3c(C)noc3C)cs2)cc1 | 1.65% (inactive) |  |
| CCOC(=O)Cc1csc(SCC(=O)Nc2ccc(C)cc2F)n1 | 14.9% (inactive) |  |
| Cc1c(NS(=O)(=O)c2ccc(Cl)cc2)c(=O)n(-c2ccccc2)n1C | 10.6% (inactive) |  |

| SMILES | growth rescue (activation) | Potency |
| --- | --- | --- |
| C/C(Cc1ccccc1)=N\NC(=O)CNC(=O)c1ccc2c(c1)OCCO2 | 5.25% (inactive) |  |
| Cc1ccc(Cn2c(=O)n(-c3ccc(C)cc3)c(=O)c3c2c2cc(C)ccc2n3C)cc1 | 3.2% (inactive) |  |
| CCCCOc1ccc(CN2C(=O)C(=O)c3cc(Br)cc(C)c32)cc1OC | -8.61% (inactive) |  |
| CCOc1ccc(N(CC)S(=O)(=O)N2CCCC(C(=O)NCc3ccc(SC)cc3)C2)cc1 (stereo not drawn) | 14.4% (inactive) |  |
| CN(CCOc1ccccc1)C(=O)c1cc(-c2ccco2)nc2ccccc12 |  | 35.5 µM (active) |
| Cc1ccc(CNC(=O)CCC(=O)N2Cc3ccccc3Oc3ncccc32)cc1 | 14.9% [at 9.22 µM] (inactive) |  |
| Cc1ccc(S(=O)(=O)N(Cc2nc(-c3ccc(Cl)cc3)no2)C2CCCCC2)cc1 | 7.13% (inactive) |  |
| O=C(CNC(=O)OCc1ccccc1)NC1CCCCNC1=O (stereo not drawn) | -16.7% (inactive) |  |
| CCCCc1c(-c2ccc(Br)cc2)ncn1CCc1ccccc1OC | 43.7% (inactive) |  |
| Cc1nnc(SCc2cccc(Cl)c2)n(N)c1=O | -2.32% (inactive) |  |
| O=S(=O)(c1ccc(Br)cc1)c1nnn2c1nc(NC1CCCCCC1)c1sccc12 | -1.95% (inactive) |  |
| CCCCNC(=O)c1ccc(-n2c(=S)[nH]c3ccccc3c2=O)cc1 | 5.1% (inactive) |  |
| CC1(C(=O)NS(=O)(=O)c2ccc3ccccc3c2)CCN1C(=O)C1(c2ccc(Cl)cc2)CCC1 (stereo not drawn) | -8.26% (inactive) |  |
| COc1cccc(CC(=O)N2CCCC(CCC(=O)N3CCN(c4ccccn4)CC3)C2)c1 (stereo not drawn) | 10.6% [at 9.22 µM] (inactive) |  |
| O=C(CSc1nccn1-c1ccc(F)cc1)Nc1cccc2ccccc12 |  | 17.8 µM (active) |
| CCOC(=O)C1=C(CC)OC(N)=C(C#N)C1c1ccc(F)cc1F (stereo not drawn) | -18.5% (inactive) |  |
| CCC(=O)N1CCc2cc(S(=O)(=O)NC(CC(C)C)C(=O)NCCc3cccc(C)c3)ccc21 (stereo not drawn) | 12.7% (inactive) |  |
| Cc1ccc(Cl)cc1N1CCN(S(=O)(=O)c2cc3[nH]c(=O)c(=O)[nH]c3cc2C)CC1 | 4.73% (inactive) |  |
| Cc1ccc(-c2cnc(C3CC3)o2)cc1S(=O)(=O)Nc1cccc(C)c1C | 17% (inactive) |  |
| Fc1ccc(-n2ncc3c(Nc4ccc(Oc5ccccc5)cc4)ncnc32)cc1 | 23.6% (inactive) |  |
| CCC(Sc1nnc(-c2ccc(OC)cc2)c(-c2ccc(OC)cc2)n1)C(=O)NC1CCCCC1 (stereo not drawn) | 10.9% (inactive) |  |
| CCCCCc1ccc(-c2ccc(OCC)cc2)nc1 |  | 12.6 µM (active) |
| CCc1cnc2c(c1SCC(=O)c1ccccc1)c(=O)n(C)c(=O)n2C | 16.8% (inactive) |  |
| O=C(c1cc(COc2cccc(C(F)(F)F)c2)on1)N1CCSCC1 |  | 22.4 µM (active) |
| O=C(Cn1c(=O)n(Cc2ccccc2)c(=O)c2sc3ccccc3c21)Nc1ccccc1F | -12.3% (inactive) |  |

| SMILES | growth rescue (activation) | Potency |
| --- | --- | --- |
| CCC(=O)N1CCc2cc(CNC(=O)Nc3ccccc3Cl)ccc21 | 22.9% (inactive) |  |
| Cc1ccc(CSc2oc(-c3cccs3)nc2S(=O)(=O)c2ccc(C)cc2)cc1 | -1.5% (inactive) |  |
| CCC(C)NC(=O)c1cc(Cl)ccc1OC (stereo not drawn) | 4.16% (inactive) |  |
| CSc1nnc(NC(=O)c2nc(S(=O)(=O)Cc3ccc(C)cc3)ncc2Cl)s1 |  | 11.2 µM (active) |
| COc1ccc(CNC(=O)c2cc3c(=O)[nH]c4ccccc4c3s2)cc1 | 9.68% (inactive) |  |
| COc1ccc(-c2cn3c(C)c(C(=O)Nc4cc(C)cc(C)c4)sc3n2)cc1 | 27.2% (inactive) |  |
| CCCn1c(C2CCCN2c2nc(-c3ccc(OC)cc3)cs2)nc2ccccc21 (stereo not drawn) | 3.8% (inactive) |  |
| COc1ccc(-c2csc(C(O)c3cccc(Cl)c3)n2)cn1 (stereo not drawn) |  | 25.1 µM (active) |
| COc1ccc(CN2CN(C3CCCC3)CSC2=S)cc1 |  | 15.8 µM (active) |
| Cc1onc(-c2ccccc2)c1C(=O)N1CCN(S(=O)(=O)c2ccccc2C(F)(F)F)CC1 |  | 15.8 µM (active) |
| COc1ccc(C2=NN(C(=O)CSc3nnnn3C)C(c3ccco3)C2)cc1 (stereo not drawn) | 12.1% (inactive) |  |
| Cc1ccc2nc(NC(=O)c3nc(SCc4ccccc4F)ncc3Cl)sc2c1 | 11.2% (inactive) |  |
| Cc1ccc(S(=O)Cc2ccc(C(=O)N3CCN(C4CCCCC4)CC3)o2)cc1 (stereo not drawn) | -22.5% (inactive) |  |
| Cc1ccccc1NC(=O)CSC1=NCCN1 | 16.4% (inactive) |  |
| COc1ccc(CNc2nc(-c3ccccc3)nn2C(=O)c2ccccc2OC)cc1 | -26.6% (inactive) |  |
| COc1cccc(C(=O)Oc2cc(C)[nH]c(=O)c2[N+](=O)[O-])c1 | -7.6% (inactive) |  |
| CS(=O)(=O)N(CC(=O)N1CCN(c2cccc(Cl)c2)CC1)c1ccccc1 | -13.1% (inactive) |  |
| Cc1ccc(Cn2c(C)c3cnn(CC(=O)NCc4ccccc4)c(=O)c3c2C)cc1 | 8.7% (inactive) |  |
| CCOc1ccc(N2CC(C)Cn3c2nc2c3c(=O)n(Cc3c(F)cccc3Cl)c(=O)n2C)cc1 (stereo not drawn) | 15.8% (inactive) |  |
| CCOc1ccc(NC(=O)c2cc(S(=O)(=O)N3CCCC3)c[nH]2)cc1 | 4.42% (inactive) |  |
| CCOc1ccc(N(CC)C(=O)c2noc3c2COc2ccc(C)cc2-3)cc1 | 3.89% (inactive) |  |
| CCn1c2c(c(=O)n3ncc(C(=O)N4CCN(c5ccccc5)CC4)c13)CN(Cc1ccc(OC)cc1)CC2 | -0.166% (inactive) |  |
| Cc1ccc(-n2c(=O)c3cccnc3n2CC(=O)Nc2ccccc2C(F)(F)F)cc1C | 21.9% (inactive) |  |
